The list is not random: actives were taken first. Their share in the collection is about 4.6%.
KKLEB cytotox: reduces viability of KKLEB cystic fibrosis airway cells | KKLEB CF airway cells viability, ATPlite luminescence, overnight; active compounds read low; cells stimulated with P. aeruginosa culture filtrate | activity change (cytotoxicity), % at 5 µM | actives 0.36% (n = 360,000);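 active = corrected activity change at or below -50% at 5 µM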
CF NFkB inh: inhibitors of cystic fibrosis induced NF-kB; KKLEB NF-kB-GFP reporter, PAF-induced, GFP fluorescence overnight; inhibition, % at 5 µM; actives 0.86% (n = 360,000);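 active = at least 50% inhibition at 5 µM, scaled per plate between neutral and stimulator controls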;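 note: PAF is a Pseudomonas aeruginosa culture filtrate used as stimulus; plate controls were PAF-stimulated DMSO wells for no effect and unstimulated DMSO wells for full effect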
Peg3 prom inh: Peg3 promoter activity inhibition. HeLa PEG-Prom luciferase reporter, luminescence, overnight. inhibition, % at 20 µM. actives 1.7% (n = 360,000). AID 588405;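 active = inhibition of at least 50% at 20 µM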
Mdm2-MdmX inh: disrupts the human Mdm2-MdmX interaction | O15151+Q00987 | AID 485346 | inhibition, % at 8 µM | actives 3% (n = 330,000) | SaOS-2 split-luciferase Mdm2/MdmX complementation, luminescence;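 active = inhibition of at least 50% at 8 µM in the primary screen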
HIF-2a inh: inhibitors of HIF-2a; 786-0 RCC cells HIF-2a reporter, luciferase luminescence, overnight; inhibition, % at 18.8 µM; actives 0.72% (n = 360,000);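 active = inhibition of the luminescence signal of 40% or more relative to plate controls, in a single-dose primary screen at 18.75 µM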
ABHD5-PLIN5 inh: ABHD5-PLIN5 protein interaction inhibition. Split G. princeps luciferase complementation, luminescence, 4 h. actives 0.78% (n = 360,000). inhibition, % at 4 µM. Q00G26+Q8WTS1. AID 602281;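 active = inhibition above the mean inhibition across every tested compound plus 3 SD, cut at about 22% in these data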;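 note: 0% = DMSO only wells and the 100% control is not disclosed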
ABHD5 PLIN5 conf: confirmation of human ABHD5-PLIN5 interaction inhibitors; biochemical ABHD5-PLIN5 interaction, luminescence; shares compounds with ABHD5-PLIN5 inh; actives 67% (n = 2,200); inhibition, % at 4 µM; in the data active = inhibition above about 23%;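 note: 0% = DMSO vehicle wells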
HNF4 counter: counter-screen for ABHD5-PLIN5 inhibitors: HNF4 split-luciferase; shares compounds with ABHD5-PLIN5 inh; HNF4 dimerization, luminescence, biochemical; inhibition, % at 4 µM; actives 77% (n = 2,200);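 active = mean inhibition across replicate wells exceeding the computed hit threshold, cut at about 13% in these data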;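 note: light from luciferase halves that rejoin when HNF4 fusion proteins dimerize; 0% = DMSO only wells and the 100% control is not given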
The depositor's hits bear a star; / = no result given.

SMILES | KKLEB cytotox | CF NFkB inh | Peg3 prom inh | Mdm2-MdmX inh | HIF-2a inh | ABHD5-PLIN5 inh | ABHD5 PLIN5 conf | HNF4 counter
COCCOC(=O)c1[nH]c2c(c1C)C(=O)CC(c1cccs1)C2 (stereo not drawn) | 2 | 29 | 3 | / | 6 | -2 | / | /
O=C1Nc2ccccc2/C1=C/c1ccccc1F | 14 | -15 | -37 | 17 | -64 | 27* | 44* | 41*
O=C(CSc1nc(=O)n(CCCN2CCOCC2)c2c1CCCC2)Nc1ccc(Cl)cc1 | -23 | 29 | 1 | 15 | 6 | 2 | / | /
Cc1cc(C)nc(NS(=O)(=O)c2ccc(NC(=O)c3snnc3C)cc2)n1 | -6 | -10 | -10 | 9 | -2 | -15 | / | /
O=C(N/N=C/c1ccc(N2CCCCC2)o1)c1ccccc1[N+](=O)[O-] | 13 | -1 | 2 | 25 | 12 | 26* | 38* | 66*
Nc1ccccc1SC(CC(=O)c1ccccc1)c1ccccc1 (stereo not drawn) | 9 | -22 | -91 | / | -103 | 68* | 0 | 79*
O=C(CCCN1C(=O)S/C(=C\C=C\c2ccccc2)C1=O)Nc1ccc(C(=O)O)cc1 | 5 | -7 | -58 | 17 | -145 | 34* | 19 | 20*
Brc1ccccc1-c1nnc2sc(Cc3ccccc3)nn12 | -4 | 47 | 1 | 4 | 0 | -5 | / | /
Cc1ccc(C2=Nc3ccccc3SC(c3cccc([N+](=O)[O-])c3)C2)cc1 (stereo not drawn) | -31 | 8 | -32 | -9 | -93 | 59* | 3 | 73*
O=C(NNc1nc(-c2ccccc2)cs1)c1cccs1 | 0 | 6 | -29 | 37 | -84 | -17 | / | /
Cc1ccc2nc(N(CCCN(C)C)C(=O)c3ccc(Br)s3)sc2c1 | -6 | -6 | -36 | 23 | -15 | 30* | 13 | 2
Cc1ccc(NC(=O)c2cc(-c3ccc(C)o3)nc3ccccc23)cc1 | -4 | -11 | -3 | 24 | -19 | 35* | 38* | 40*
COC(=O)CSc1[nH]c2ccc(F)cc2c1[N+](=O)[O-] | -7 | 24 | 7 | -25 | 8 | 25* | 44* | 83*
CCOC(=O)C1=CC[C@@H](c2ccccc2)N(S(=O)(=O)c2ccc(C)cc2)[C@@H]1C#N | / | / | / | / | -46 | 48* | 50* | 58*
C[C@H](CO)N1C[C@H](C)[C@@H](CN(C)Cc2ccc(Cl)c(Cl)c2)Oc2c(NC(=O)Cc3ccccc3)cccc2C1=O | 3 | 8 | 44 | 41 | 6 | 26* | 5 | 0
Cc1cccc(NC(=O)CN2C(=O)N/C(=C/c3ccc(C)o3)C2=O)c1 | 1 | 4 | 22 | / | 19 | 61* | 35* | 99*
Cc1sc2nc(CN(C(=O)c3cccs3)C3CCCC3)[nH]c(=O)c2c1C | 12 | 6 | 23 | 3 | 23 | 0 | / | /
Cc1cc(N(CCO)CCO)ccc1N=Nc1cc(F)ccc1F | 0 | 23 | -139 | -79 | -242 | 31* | 22* | 17*
O=C(CC(=O)Nc1cc(Cl)ccc1Cl)Nc1cc(Cl)ccc1Cl | -2 | -5 | 20 | 38 | -21 | -3 | / | /
Cc1ccc(CC2S/C(=C(/C#N)C(=O)NCc3ccco3)N(c3ccccc3)C2=O)cc1 (stereo not drawn) | -11 | 11 | -8 | -21 | 9 | 23* | 10 | 13*
N/C(=N\OC(=O)c1cc([N+](=O)[O-])ccc1Cl)c1ccccn1 | 1 | -18 | -95 | 35 | -56 | 0 | / | /
CCOc1ccc(C(=O)NCC(=O)NCC(c2ccc(OC)cc2)N2CCOCC2)cc1OCC (stereo not drawn) | 16 | -28 | 6 | 16 | -5 | 4 | / | /
Cc1cccc(NC(=O)CSc2nnc(-c3ccco3)c(-c3ccco3)n2)c1 | -3 | 7 | 8 | 7 | 9 | 26* | 90* | 67*
COc1ccc(NC(=O)CSc2nnc(C)c3ccccc23)cc1 | 4 | -6 | -14 | 5 | -17 | -10 | / | /

Compound activity deposited in PubChem by several laboratories.
